Shown are actives, neighbours in structure and some others; about 6.8% of the full set was active somewhere.
MCF10A rerep – induces DNA re-replication in MCF 10a normal breast cells | MCF 10A DNA re-replication, Hoechst nuclear intensity, 48 h | AID 624296 | 350,000 compounds, 2.9% hits | Potency, µM (series often up to 46.1 µM), inactives show top-dose activity, positive = re-replication, most hits filed as activators; further: % of control where 0% means no effect; nearly all actives have a fitted effect of over 50% in size
KB-3-1 tox – kills parental KB-3-1 adenocarcinoma cells; Potency, µM (highest dose often 46.1 µM), most hits filed as cytotoxic; 400,000 compounds, 1.4% hits; KB-3-1 viability, CellTiter-Glo ATP luminescence, 72 h; further: on the % scale 0 is the no-effect control and ±100 the full control effect; nearly all actives have a fitted effect of over 60% in size
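Cytotoxicity measured as CellTiter-Glo luminescence after 72 h at 37 C. Compound titrations were pinned onto drug-naive KB-3-1 parental adenocarcinoma cells grown in DMEM with 10% FBS, and normalized data fitted to concentration-response curves.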
KB-V1 MDR tox – KB-V1 MDR subline cytotoxicity; KB-V1 MDR cells viability, CellTiter-Glo, 72 h; Potency, µM (series often up to 46.1 µM), most hits filed as cytotoxic; 400,000 compounds, 3.4% hits; AID 1347076; further: on the % scale 0 is the no-effect control and ±100 the full control effect; nearly all actives have a fitted effect of over 60% in size
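Drug-selected KB-V1 cells, grown in DMEM lacking phenol red with 10% FBS, receive compound titrations; after three days at 37 degrees C, surviving cell ATP is quantified by CellTiter-Glo luminescence and responses normalized and curve-fitted.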
SW480 rerep – DNA re-replication induction in SW480 cells; SW480 DNA re-replication, Hoechst DNA content imaging, 48 h; Potency, µM (titrated, usually from 46.1 µM), inactives show at the top dose re-replication activation, hits mostly activators; 340,000 compounds, 1.8% hits; AID 624297; further: % of control where 0% means no effect; nearly all actives have a fitted effect of over 55% in size
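Cells (250 per well) received 23 nL compound or DMSO by pin tool and were kept 48 hr at 37 C, 5% CO2. Nuclei were then stained with Hoechst for 40 min and scanned for DNA content.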
PINK1 expr mod – changes PINK1 expression; PINK1 immunofluorescence, high-content cytometry, 24 h; 410,000 compounds, 0.2% hits; Potency, µM (series often up to 76.6 µM), inactives show at the highest dose activation (PINK1 increase), actives largely listed as activators; active means well fitted activation curve with a large enough effect; inconclusive means small, poorly fitted or top-dose-only effect; cell line not stated here; further: % of control where 0% means no effect; nearly all actives have a fitted effect of over 65% in size
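A stable cell line was treated with compounds at 5 concentrations for 24 hours, with CCCP as control. PINK1 levels and mitochondrial localization were measured by immunofluorescence with mitochondrial, cell and nuclear markers after fixation, read by laser-scanning cytometry.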
TSG101-PTAP inh – blocks PTAP/TSG101 interaction to inhibit HIV-1 budding | Q99816 | Fluorescence polarization, FITC-PTAP peptide / Tsg101 binding | Potency, µM (series often up to 115 µM), inactives show top-dose activity change, negative = inhibition, actives largely listed as inhibitors | 340,000 tested, under 10 active | AID 493005; active means well fitted inhibition curve with a large enough effect in the main read-out, with a control signal flat, not every such curve was filed as active; inconclusive means small, poorly fitted or top-dose-only effect, or effect the other way, or a change in a side signal; inactive means no such curve, though single readings can be large or run the other way; further: % of control where 0% means no effect
Target sequence (Q99816 whole entry, looked up): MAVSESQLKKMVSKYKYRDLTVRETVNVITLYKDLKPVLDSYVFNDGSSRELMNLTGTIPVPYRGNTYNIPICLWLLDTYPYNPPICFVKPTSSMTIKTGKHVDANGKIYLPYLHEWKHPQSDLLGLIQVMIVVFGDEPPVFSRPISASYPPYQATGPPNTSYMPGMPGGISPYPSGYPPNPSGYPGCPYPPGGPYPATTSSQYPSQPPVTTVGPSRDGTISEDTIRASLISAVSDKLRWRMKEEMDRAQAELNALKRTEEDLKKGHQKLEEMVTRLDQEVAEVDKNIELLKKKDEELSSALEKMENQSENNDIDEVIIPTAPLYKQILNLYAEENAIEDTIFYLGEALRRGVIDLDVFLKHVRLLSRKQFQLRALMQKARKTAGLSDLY
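Tsg101 binding domain (10 uM final) was mixed with compound and a FITC-labeled PTAP peptide (50 nM final) in HEPES pH 7.5 buffer with NaCl, Tween 20, EDTA and TCEP; fluorescence polarization was read after 20 min at r.t.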
The depositor's hits bear a star; i = inactive; ? = inconclusive; · = no result shown; [ ] = another dose, or the depositor's remark. Unless noted, the call rests on the fitted dose curve; in most records, active means well fitted curve in the direction sought with a large enough effect; inconclusive means small, poorly fitted or top-dose-only effect, or another doubt; inactive means no such curve, though single readings can be large; an effect the other way counts as inactive or inconclusive. Potency means the concentration at half of the fitted maximal effect.

SMILES	MCF10A rerep	KB-3-1 tox	KB-V1 MDR tox	SW480 rerep	PINK1 expr mod	TSG101-PTAP inh
COC(=O)[C@@H]1C[C@@H](NC(=O)c2cnsn2)CN1Cc1ccc(Cl)cc1	·	·	·	·	0%	·
CN(C)c1ccc(N=Nc2ccc(/C=C/c3ccnc4ccccc34)cc2)cc1	·	i	i	·	17%	·
Cc1ccnc(Nc2nc(-c3sc(C)nc3C)cs2)c1	23µM*	?	?	?	-2%	0%
COc1ccccc1-c1nc2c(c(SCC(=O)Nc3ccc(C)c(C)c3)n1)Cc1c(CO)cnc(C)c1O2	·	·	·	·	0%	·
Cc1cc(C)cc(NC(=O)C2CC23CCN(Cc2ccc4ncccc4c2)CC3)c1 (stereo not drawn)	·	·	·	·	0%	·
CCOc1ccc(-n2ccnc2SCC(=O)N2CCCc3ccccc32)cc1	-4%	i	12µM*	-1%	-1%	1%
COc1ccc(OC(C)C(=O)N(C)Cc2nc(-c3ccc(OC)cc3)no2)cc1 (stereo not drawn)	9%	?	18µM*	-18%	2%	-7%
CCN(CC)S(=O)(=O)c1cc(NC(=O)C(C)N2CCN(c3ccccn3)CC2)ccc1C (stereo not drawn)	3%	i	i	8%[1.84 µM]	4%	-5%
CC(=O)c1ccc2c3c(cc(C)c2c1)CCCC3	21µM*	i	i	1%	6%	-6%
COc1cccc(/C=C(/C#N)c2ccc(F)cc2)c1OCc1cccc(C(=O)O)c1	19%	i	i	-16%	3%	0%
COCCN1CSC(=S)N(Cc2ccco2)C1	?	i	i	5.8µM*	6%[38.3 µM]	-5%
Cc1ccc(C2NC(=O)c3ccccc3N2)c(C)c1 (stereo not drawn)	6.5µM*	3.7µM*	5.8µM*	?	6%	-3%
CC(=O)OC1CCC2(C)C(CCC3C4CC=C(C(C)=O)C4(C)OC(=O)CC32)C1 (stereo not drawn)	·	23µM*	?	·	-2%	·
O=C(NCCc1cccc(Cl)c1)c1ccc(Cl)c([N+](=O)[O-])c1	22%	i	i	-1%	-2%	1%
Cc1cc(C)cc(-n2ccn(CC(=O)c3ccc(F)cc3)c(=O)c2=O)c1	·	·	·	·	2%	·
Cc1cc(C(=O)NCc2nnc3n2CCN(Cc2ccc(F)cc2F)CC3)c(C)o1	·	·	·	·	0%	·
O=C1OCCN1C(=O)[C@H]1[C@H](c2ccc(F)cc2)C(c2ccccc2)=NN1c1ccccc1	5.2µM*	i	i	21µM*	0%	9%
C=C(C)CSc1cc(C)nc2c(-c3ccccc3)c(C)nn12	16%	?	6.5µM*	0%	0%	-3%
CC1CN(CC(O)COC(c2ccc(Cl)cc2)c2ccc(Cl)cc2)CC(C)O1 (stereo not drawn)	7.3µM*	?	?	-7%	1%	-2%
COc1ccc(NC(=O)C(=O)NCC2CCCN2S(=O)(=O)c2cccs2)cc1 (stereo not drawn)	6.5µM*	?	?	2.6µM*	2%	-2%
CCCCN(CCCC)C(=O)CN(C)S(=O)(=O)c1ccc2c(c1)c(=O)n(C)c(=O)n2C	·	i	i	·	-1%	·
CN1CCN(c2nnc(-c3ccccc3)c(-c3ccccc3)n2)CC1	-2%	i	?	-1%	0%	-4%
CCNc1nc(SCC(=O)Nc2ccc(Cl)c(Cl)c2)nc(N(C)C)n1	13%	i	i	-1%	10%	-2%
O=C(Cn1ncc2c3ccccc3n(Cc3ccccc3)c2c1=O)Nc1ccccc1C(F)(F)F	·	i	i	·	7%	·
COc1ccc(C(=O)c2c(C(F)(F)F)oc3c2C(=O)c2ccccc2C3=O)cc1OC	?	9.2µM*	9.2µM*	0.73µM*	-1%	0%
SMILES	MCF10A rerep	KB-3-1 tox	KB-V1 MDR tox	SW480 rerep	PINK1 expr mod	TSG101-PTAP inh
CC(Oc1ccc(Cl)cc1Cl)C(=O)NCc1ccncc1 (stereo not drawn)	-1%	i	21µM*	-2%	-1%	-4%
C(=N\N1CCN(Cc2cccc3ccccc23)CC1)/c1cccnc1	26µM*	?	?	0%	6%[38.3 µM]	-3%
COc1ccc(C(=O)Cn2c(=O)n3nc(CCn4nc(C)cc4C)nc3c3cc(OC)c(OC)cc32)cc1	·	·	·	·	2%	·
Cc1c(C(=O)Nc2cccc(Cl)c2)oc2ccc(S(=O)(=O)N3CCC4(CC3)OCCO4)cc12	5.8µM*	?	4.1µM*	3.7µM*	14%[38.3 µM]	-6%
CCOc1ccccc1C(=O)Nc1ccccc1C(N)=O	4%	i	13µM*	-5%	2%[38.3 µM]	-8%
Cc1ccc2nc3c(cc(C(=O)NCC4CCCO4)c(=N)n3CC3CCCO3)c(=O)n2c1 (stereo not drawn)	2.9µM*	i	i	?	2%	-2%
COc1ccc(OC)c(-c2ccnc(-n3ncc(C(=O)N4CCN(CCO)CC4)c3C3CC3)n2)c1	·	·	·	·	0%	·
Cc1ccc(-c2cc(C(=O)N3CCCc4ccccc43)c3ccccc3n2)cc1	21µM*	?	23µM*	?	?	-1%
COc1ccc(OC)c(CNC(=O)c2ccc(-c3nc(CSc4ccccc4)c(C)o3)cc2)c1	·	i	i	·	0%	·
Cc1cccc2c1-c1sc(C(=O)N3CCN(c4ccccc4)CC3)cc1CO2	·	i	i	·	1%	·
COc1ccc(SN=C2C(C)=CC(=O)C=C2C)cc1	26µM*	i	i	?	13%	-3%
Cc1nc(-c2cccc(NC(=O)c3cccs3)c2)cs1	6%	i	i	14%	-1%	1%
Cc1ccc(S(=O)(=O)CCc2nc3ccccc3n2CCC#N)cc1	18µM*	?	?	?	0%	0%
O=C(Nc1nc2ccccc2[nH]1)NC1CCCCC1	4%	i	i	16%	5%	0%
COc1ccccc1-n1cnc(N)c1C(=O)c1ccccc1	?	i	i	15µM*	5%	-1%
CC(C)(C)OC(=O)N1CCC(c2c(C(=O)NCc3ccco3)cnn2-c2ccccc2Cl)CC1	·	i	?	·	-1%	·

Screening results deposited in PubChem BioAssay by National Center for Advancing Translational Sciences (NCATS).
